# Source: PubChem BioAssay
# HCV inhibitor: inhibitors of hepatitis C virus infection. Huh7.5.1 HCVcc-Cre infection, luciferase reporter, 44 h. AID 651820. 340,000 tested, 3.4% active. Potency, µM (titrated, usually from 41.8 µM), for inactives: at the highest dose activity change, negative = inhibition, actives largely listed as inhibitors; also: potency is read from the fitted curve at half-maximal effect; % is scaled to controls: 0 for no effect and ±100 for the full control effect
#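 Compounds are dispensed onto cells plated 4 h earlier at 1,000 per well, with HCVcc-Cre virus (about 0.5 moi) added next. Following 44 h of culture, luminescent signal is measured for 15 sec after 15 min with substrate at room temperature.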
# Sm TGR block: blocks Schistosoma mansoni thioredoxin glutathione reductase; Q962Y6; purified TGR, DTNB reduction, TNB absorbance 405 nm; Potency, µM (titrated, usually from 114 µM), without a hit: at the highest dose activity change, negative = inhibition, hits mostly inhibitors; 360,000 tested, 3% active; AID 485364; also: potency is read from the fitted curve at half-maximal effect; % is scaled to controls: 0 for no effect and ±100 for the full control effect; nearly all actives have a fitted effect of over 60% in size
#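 First, TGR (20 nM dispensed) and NADPH were mixed with compound. Second, a 15 min room-temperature incubation followed. Third, further NADPH and then DTNB were added to start the reaction. Finally, TNB absorbance was monitored kinetically.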
# HCMV inh: inhibitors of human cytomegalovirus; HFF cells, HCMV-luciferase reporter, 72 h; active compounds read low; 410,000 tested, 4.5% active; activity change, negative = inhibition, % at 57.5 µM; in the data active = activity change below about -60%; inconclusive = no clear call, values can overlap the other calls; inactive = above about -39%; also: % is scaled to controls: 0 for no effect and ±100 for the full control effect
#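 Two-dose cell screen: HFF monolayers treated with compounds and infected with luciferase-expressing HCMV at 1 PFU/cell, 72 h at 37C, then lysed for luciferase measurement.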
# Pf growth 48h: P. falciparum growth inhibition at 48 hours (one generation); P. falciparum luciferase growth in erythrocytes, 48 h; Potency, µM (doses to about 28.7 µM), inactives show top-dose activity change, negative = inhibition, most hits filed as inhibitors; 310,000 tested, 5.9% active; AID 504832; also: potency is read from the fitted curve at half-maximal effect; % is scaled to controls: 0 for no effect and ±100 for the full control effect
#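 Erythrocytes infected with P. falciparum carrying an integrated firefly luciferase reporter (2% hematocrit, 0.1% parasitemia final) were exposed to compounds in RPMI 1640 with 0.5% Albumax at 37 C, 5% CO2. Growth inhibition was scored as reduced luminescence.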
# SARS PLpro yeast: SARS-CoV PLP inhibition in yeast; S. cerevisiae expressing SARS-CoV PLpro, growth rescue; Potency, µM (highest dose often 32.9 µM), inactives show at the top dose activity, positive = growth rescue, most hits filed as activators; 330,000 tested, 0.19% active; AID 485353; calls by dose curve; also: potency is read from the fitted curve at half-maximal effect; 0% is about no effect; nearly all actives have a fitted effect of over 55% in size
# Pf growth 96h: inhibits malaria parasite growth, 96 h. P. falciparum luciferase reporter growth, 96 h. Potency, µM (highest dose often 28.7 µM), inactives show at the highest dose activity change, negative = inhibition, actives largely listed as inhibitors. 320,000 tested, 6.9% active. AID 504834; also: potency is read from the fitted curve at half-maximal effect; % is scaled to controls: 0 for no effect and ±100 for the full control effect
#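 Compounds incubated with erythrocytes infected by luciferase-expressing P. falciparum (2% hematocrit, 0.05% parasitemia final) for 96 hours, 37 C in 5% CO2. Growth inhibition scored as decreased luciferase luminescence.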
# Numbers without * were called inactive; ? = inconclusive; nt = no result given. Rows were chosen to be rich in hits. Some 15% of all compounds tested hit in one or more screens of this group. Unless noted, calls follow the shape of the dose curve; as a rule, active = well fitted curve in the direction sought with a large enough effect; inconclusive = small, poorly fitted or top-dose-only effect, or another doubt; inactive = no such curve, though single readings can be large; an effect the other way counts as inactive or inconclusive.
SMILES,HCV inhibitor,Sm TGR block,HCMV inh,Pf growth 48h,SARS PLpro yeast,Pf growth 96h
Cc1cccc(-n2c(C)cc(C(=O)C(=O)Nc3ccccc3F)c2C)c1C,nt,5%,-67*,nt,nt,nt
CCOC(=O)C1(Cc2cccc(OC)c2)CCCN(C(=O)CCc2cccnc2)C1 (centres undefined),8%,7%,150,?,0%,-5%
CC1=C(C(=O)Nc2ccccc2C(F)(F)F)C(c2sccc2C)NC(=S)N1 (centres undefined),?,-6%,-29,-6%,1%,7%
Cc1ccc(-c2nc(CS(=O)CC(=O)N3CCC4(CC3)OCCO4)c(C)o2)cc1 (centres undefined),-16%,45µM*,-23,19%,4%,65%
COC(=O)c1cccc(NC(=O)NC23CC4CC(CC(C4)C2)C3)c1,?,6%,20,nt,0%,?
Cc1cc(=O)[nH]c(SCC(=O)Nc2cccc(S(=O)(=O)N3CCOCC3)c2)n1,0%,-5%,-13,-28%,0%,?
Cc1cccc(NC(=O)Cn2c(=O)n3nc(CCn4nc(C)cc4C)nc3c3ccccc32)c1,-17%,-1%,-32,?,11%,59%
Cc1cc(=O)[nH]c(SCC(=O)N(CCC#N)c2ccccc2)c1C#N,20%,-15%,?,-21%,-1%,-18%
COc1cc(C(=O)Nc2cccc(-n3cnnn3)c2)cc(Cl)c1OC,?,5%,-32,9.3µM*,-2%,?
COCCCNC(=O)CSc1nc2nc(C)c(Cc3ccccc3Cl)c(C)n2n1,nt,-9%,-9,nt,nt,nt
N#Cc1nc(COc2ccccc2)oc1N1CCC(Cc2ccccc2)CC1,-26%,-2%,-25,9.3µM*,-2%,-1%
Cc1cccc(OCCC(=O)Nc2ccc(C)c(S(=O)(=O)N3CCCCC3)c2)c1,3.2µM*,-2%,-64*,-15%,-14%,?
COc1cccc(/C=C/C(=O)Nc2ccc(N3CCOCC3)cc2)c1OC,-17%,18%,2,23%,-20%,44%
CC(=O)c1ccccc1NS(=O)(=O)c1ccc2c(c1)CC(=O)N2,6%,3%,-7,?,0%,4.7µM*
COCCNC(=O)c1ccc(N2CC3CC(C2)c2cccc(=O)n2C3)c(NC(=O)c2ccc(C(C)(C)C)cc2)c1 (centres undefined),nt,nt,11,nt,nt,nt
Cc1cc(NS(=O)(=O)c2ccc(NC(=O)CSc3nc4ncc(Br)cc4[nH]3)cc2)nc(C)n1,6%,?,0,?,1%,?
O=[N+]([O-])c1ccc(/C=N/NC(=S)Nc2ccc(Cl)cc2Cl)s1,?,45µM*,-64*,13µM*,-7%,3.3µM*
O=C(Nc1nnc(C2CC2)o1)c1ccc(S(=O)(=O)N2CCCCC2)cc1,-5%,5%,-61*,?,0%,17µM*
Cc1cccc(N2C(=O)C(Cl)=C(Nc3c(C)n(C)n(-c4ccccc4)c3=O)C2=O)c1C,0%,8.9µM*,?,nt,0%,-15%
Cc1cc(OC(C)C(=O)NCCCn2ccnc2)c2c(C)cc(=O)oc2c1 (centres undefined),6%,0%,72,?,11%,-3%
O=C(NC(=S)Nc1ccccc1N1CCCCC1)c1ccccc1,11µM*,18%,-19,0%,14%,-19%
CN(C)S(=O)(=O)c1ccc(N2CCCC2)c(C(=O)N2CCC(C(N)=O)CC2)c1,?,-2%,-4,3%,0%,?
CCc1ccc(N2C(=O)NC(=O)/C(=C\c3cccn3CCOc3ccc(C(C)C)cc3)C2=O)cc1,-2%,?,-23,145%,10%,175%
Cn1c(=O)n(C)c2cc([N+](=O)[O-])c(N3CCN(C(=O)c4ccccc4Cl)CC3)cc21,?,13%,-78*,-29%,3%,?
O=C(NCCc1c[nH]c2ccccc12)O[C@H]1CC[C@@]23CCCN2C(=O)CCC[C@H]3[C@H]1Cc1ccccc1,nt,nt,16,nt,nt,nt
